# PubChem BioAssay (EPA / NIEHS)
# Inconclusive results are not listed. Active and inactive are the calls of the source. Rule for the calls, unless noted: active = hit-call score of the fitted dose curve at least 0.9, where 1 is the maximum; inconclusive = response in the unintended direction; inactive = score below 0.9.
# What was measured:
# [1] = ATG_TGFb_CIS: Attagene CIS-FACTORIAL HepG2 Assay for human Transforming Growth Factor (TGF) (AID 2282967; active = hit-call score of the fitted dose curve at least 0.9, where 1 is the maximum; inactive = score below 0.9); settings: HepG2 Attagene CIS TGFb reporter, mRNA transcription; actives raise or lower the signal
# Summary of the method: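 Multiplexed cis-reporter HepG2 system, 24 h treatment; mRNA induction read by fluorescence after RT-PCR and CE; DMSO negative control, bidirectional curve fitting.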
# [2] = ATG_VDRE_CIS: Attagene CIS-FACTORIAL HepG2 Assay for human Vitamin D Receptor Element (VDRE) (AID 2282968; active = hit-call score of the fitted dose curve at least 0.9, where 1 is the maximum; inactive = score below 0.9); settings: HepG2 VDRE cis-reporter transcription, actives raise or lower the signal
# Summary of the method: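 Reporter mRNA induction, quantified by capillary electrophoresis of fluorescently labelled RT-PCR products, was read 24 h after dosing HepG2 cells carrying transiently transfected cis-regulated reporter units; gain or loss relative to DMSO.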
# [3] = biological target: Steroid hormone receptor ERR1 (Homo sapiens) (UniProt P11474); test: ATG_ERRa_TRANS: Attagene TRANS-FACTORIAL HepG2 Assay for human Estrogen-Related Receptor alpha (ERRa) (AID 2282971); settings: HepG2 Attagene TRANS reporter, ERRa transactivation
# Sequence of Steroid hormone receptor ERR1 (Homo sapiens) (P11474 whole entry, looked up, the tested form may be a part): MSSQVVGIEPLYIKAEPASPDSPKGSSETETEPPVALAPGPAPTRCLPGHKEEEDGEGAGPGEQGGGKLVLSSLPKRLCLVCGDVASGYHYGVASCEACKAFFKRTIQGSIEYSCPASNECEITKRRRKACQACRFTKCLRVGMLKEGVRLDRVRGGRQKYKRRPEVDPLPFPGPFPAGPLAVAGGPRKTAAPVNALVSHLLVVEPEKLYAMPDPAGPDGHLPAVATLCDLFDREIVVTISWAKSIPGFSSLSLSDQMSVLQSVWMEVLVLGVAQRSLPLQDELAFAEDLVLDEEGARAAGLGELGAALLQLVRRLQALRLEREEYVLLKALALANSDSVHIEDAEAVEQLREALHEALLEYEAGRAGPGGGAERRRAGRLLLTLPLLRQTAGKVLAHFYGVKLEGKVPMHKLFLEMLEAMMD
# Summary of the method: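 Transfected HepG2, 24 h dosing, ERRa-Gal4 chimera driving GAL4-UAS reporter. Readout: reporter mRNA via RT-PCR plus capillary electrophoresis (fluorescence). Positive direction vs DMSO control.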
# [4] = biological target: X-box-binding protein 1 (Homo sapiens) (UniProt P17861); test: ATG_Xbp1_CIS: Attagene CIS-FACTORIAL HepG2 Assay for human X-box Binding Protein 1 (XBP1) (AID 2282972; active = hit-call score of the fitted dose curve at least 0.9, where 1 is the maximum; inactive = score below 0.9); settings: HepG2 XBP1 cis-element reporter, Attagene multiplex; actives raise or lower the signal
# Summary of the method: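 Fluorescence-labelled cDNA fragments from reporter transcripts, separated by capillary electrophoresis, give the signal. Source: HepG2 cells transfected with promoter-driven reporter units, harvested 24 h post-dose. DMSO served as reference for bidirectional curve fitting.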
# [5] = ATG_M_19_TRANS: Attagene TRANS-FACTORIAL HepG2 Assay for M19 Transcription Factor (Internal Marker) (AID 2282974); settings: HepG2 Attagene TRANS-FACTORIAL M19 internal marker reporter
# Summary of the method: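 Transfected HepG2 (GAL4-UAS MRTUs), 24 h compound, TriZol RNA, DNase-treated RT, reporter PCR, FAM label, HpaI digest, CE fluorescence; gain vs DMSO.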
# [6] = ATG_GAL4_TRANS: Attagene TRANS-FACTORIAL HepG2 Assay for GAL4 (Internal Marker) (AID 2282976); settings: HepG2 Attagene TRANS GAL4 internal marker reporter
# Summary of the method: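 RT-PCR/capillary electrophoresis readout of reporter mRNA. HepG2, transient MRTU transfection (GAL4-UAS reporters), 24 h compound exposure. Background-control endpoint, positive direction vs DMSO baseline.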
# [7] = biological target: Estrogen-related receptor gamma (Homo sapiens) (UniProt P62508); test: ATG_ERRg_TRANS: Attagene TRANS-FACTORIAL HepG2 Assay for human Estrogen-Related Receptor gamma (ERRg) (AID 2282977); settings: HepG2 Attagene TRANS reporter, ERRg transactivation;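 note: hits increase reporter signal over DMSO so potencies reflect activators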
# Sequence of Estrogen-related receptor gamma (Homo sapiens) (P62508 whole entry, looked up, the tested form may be a part): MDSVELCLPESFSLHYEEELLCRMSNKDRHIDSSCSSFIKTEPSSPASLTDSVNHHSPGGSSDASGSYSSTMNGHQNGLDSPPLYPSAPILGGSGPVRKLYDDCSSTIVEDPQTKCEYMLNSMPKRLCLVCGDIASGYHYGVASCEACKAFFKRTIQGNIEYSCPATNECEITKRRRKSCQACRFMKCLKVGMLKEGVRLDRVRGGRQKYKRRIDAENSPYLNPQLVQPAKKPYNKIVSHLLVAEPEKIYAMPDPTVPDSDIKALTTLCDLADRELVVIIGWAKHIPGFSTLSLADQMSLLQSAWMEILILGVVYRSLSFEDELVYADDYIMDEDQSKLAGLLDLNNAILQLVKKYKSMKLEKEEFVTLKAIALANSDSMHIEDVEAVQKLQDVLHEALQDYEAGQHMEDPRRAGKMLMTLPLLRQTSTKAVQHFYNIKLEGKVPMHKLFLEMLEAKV
# Summary of the method: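 Transfect HepG2 with multiple GAL4-UAS reporter transcription units; dose chemicals 24 h; isolate RNA, reverse-transcribe with oligo(dT), PCR-amplify, label with 6-FAM, digest with HpaI; size fragments by capillary electrophoresis. DMSO serves as negative control.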
# [8] = biological target: Glucocorticoid receptor (Homo sapiens) (UniProt P04150); test: ATG_GR_TRANS: Attagene TRANS-FACTORIAL HepG2 Assay for human Glucocorticoid Receptor (GR) (AID 2282978); settings: HepG2 Attagene TRANS GR reporter, mRNA transcription;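 note: activators score as hits since higher reporter transcript over DMSO is fitted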
# Sequence of Glucocorticoid receptor (Homo sapiens) (P04150 whole entry, looked up): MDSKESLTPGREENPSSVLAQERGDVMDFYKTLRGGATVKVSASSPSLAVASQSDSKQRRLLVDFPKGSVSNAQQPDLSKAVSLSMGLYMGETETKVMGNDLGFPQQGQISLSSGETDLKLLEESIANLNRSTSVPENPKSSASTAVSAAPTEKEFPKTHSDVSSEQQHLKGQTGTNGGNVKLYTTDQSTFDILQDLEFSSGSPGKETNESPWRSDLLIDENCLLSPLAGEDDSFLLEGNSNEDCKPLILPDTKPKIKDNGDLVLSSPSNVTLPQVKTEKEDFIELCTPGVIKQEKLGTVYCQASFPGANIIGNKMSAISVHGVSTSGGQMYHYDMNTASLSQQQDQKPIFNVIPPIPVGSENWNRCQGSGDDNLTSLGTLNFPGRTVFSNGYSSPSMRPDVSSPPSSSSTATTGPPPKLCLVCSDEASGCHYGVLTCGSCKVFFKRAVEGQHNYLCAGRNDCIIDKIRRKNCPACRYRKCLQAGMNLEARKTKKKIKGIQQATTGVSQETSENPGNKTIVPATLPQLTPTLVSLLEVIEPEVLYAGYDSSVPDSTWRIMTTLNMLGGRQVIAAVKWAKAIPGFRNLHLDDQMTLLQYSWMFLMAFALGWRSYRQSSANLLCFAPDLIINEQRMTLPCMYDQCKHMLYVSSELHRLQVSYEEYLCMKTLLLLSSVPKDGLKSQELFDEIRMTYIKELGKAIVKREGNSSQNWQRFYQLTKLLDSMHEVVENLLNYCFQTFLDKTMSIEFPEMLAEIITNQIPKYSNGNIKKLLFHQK
# Summary of the method: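 After 24 h incubation with test chemical, transfected HepG2 cells were lysed for RNA; reporter cDNA was amplified, FAM-labelled, HpaI-digested and sized on a capillary analyser. Signal gain relative to DMSO was scored.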
# [9] = biological target: Bile acid receptor (Homo sapiens) (UniProt Q96RI1); test: ATG_FXR_TRANS: Attagene TRANS-FACTORIAL HepG2 Assay for Farnesoid X Receptor (FXR) (AID 2282979); settings: HepG2 Attagene TRANS FXR-GAL4 reporter transcription;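 note: hits raise reporter mRNA above DMSO so AC50 marks FXR activation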
# Sequence of Bile acid receptor (Homo sapiens) (Q96RI1 whole entry, looked up, the tested form may be a part): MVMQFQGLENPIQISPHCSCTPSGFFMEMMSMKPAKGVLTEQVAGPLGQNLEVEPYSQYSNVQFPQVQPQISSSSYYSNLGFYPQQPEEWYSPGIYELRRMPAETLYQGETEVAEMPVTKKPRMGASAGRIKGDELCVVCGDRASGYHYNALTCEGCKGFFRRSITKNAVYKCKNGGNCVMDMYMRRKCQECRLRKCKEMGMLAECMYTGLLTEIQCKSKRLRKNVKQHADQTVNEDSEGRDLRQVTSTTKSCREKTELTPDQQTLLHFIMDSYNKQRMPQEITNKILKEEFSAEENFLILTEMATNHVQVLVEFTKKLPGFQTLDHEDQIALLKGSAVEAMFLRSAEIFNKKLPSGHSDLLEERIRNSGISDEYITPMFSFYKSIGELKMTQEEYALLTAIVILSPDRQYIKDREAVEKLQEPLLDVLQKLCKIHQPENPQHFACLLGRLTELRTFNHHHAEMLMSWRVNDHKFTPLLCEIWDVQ
# Summary of the method: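 Read-out: fluorescent reporter transcripts quantified by capillary electrophoresis after RT-PCR of total RNA. Source cells were HepG2 transiently carrying chimeric NR-GAL4 plus GAL4-UAS reporter units, dosed 24 h. Activity fitted upward relative to DMSO baseline.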
# [10] = biological target: Oxysterols receptor LXR-alpha (Homo sapiens) (UniProt Q13133); test: ATG_LXRa_TRANS: Attagene TRANS-FACTORIAL HepG2 Assay for human Liver X Receptor alpha (LXRa) (AID 2282980); settings: HepG2 Attagene TRANS reporter, LXRa transactivation
# Sequence of Oxysterols receptor LXR-alpha (Homo sapiens) (Q13133 whole entry, looked up, the tested form may be a part): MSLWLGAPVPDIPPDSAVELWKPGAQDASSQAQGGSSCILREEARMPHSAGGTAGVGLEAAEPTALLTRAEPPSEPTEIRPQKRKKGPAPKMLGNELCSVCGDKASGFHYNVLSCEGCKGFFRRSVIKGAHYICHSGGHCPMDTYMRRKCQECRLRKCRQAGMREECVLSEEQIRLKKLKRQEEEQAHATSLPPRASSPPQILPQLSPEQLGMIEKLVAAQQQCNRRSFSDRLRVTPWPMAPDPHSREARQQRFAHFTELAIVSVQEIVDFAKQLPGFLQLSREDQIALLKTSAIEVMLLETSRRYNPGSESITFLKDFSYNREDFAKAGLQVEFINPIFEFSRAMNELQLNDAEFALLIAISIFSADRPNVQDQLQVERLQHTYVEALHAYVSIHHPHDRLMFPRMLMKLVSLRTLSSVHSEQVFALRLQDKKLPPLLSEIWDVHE
# Summary of the method: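 Read-out: reporter transcript levels by RT-PCR plus capillary electrophoresis, fluorescence intensity. Transiently transfected HepG2, exogenous NR-GAL4 chimera, GAL4-UAS reporters; 24 h compound exposure. Activity = increase over DMSO negative control.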
# [11] = biological target: Oxysterols receptor LXR-beta (Homo sapiens) (UniProt P55055); test: ATG_LXRb_TRANS: Attagene TRANS-FACTORIAL HepG2 Assay for human Liver X Receptor beta (LXRb) (AID 2282981); settings: HepG2 Attagene TRANS GAL4-LXRb reporter, mRNA
# Sequence of Oxysterols receptor LXR-beta (Homo sapiens) (P55055 whole entry, looked up, the tested form may be a part): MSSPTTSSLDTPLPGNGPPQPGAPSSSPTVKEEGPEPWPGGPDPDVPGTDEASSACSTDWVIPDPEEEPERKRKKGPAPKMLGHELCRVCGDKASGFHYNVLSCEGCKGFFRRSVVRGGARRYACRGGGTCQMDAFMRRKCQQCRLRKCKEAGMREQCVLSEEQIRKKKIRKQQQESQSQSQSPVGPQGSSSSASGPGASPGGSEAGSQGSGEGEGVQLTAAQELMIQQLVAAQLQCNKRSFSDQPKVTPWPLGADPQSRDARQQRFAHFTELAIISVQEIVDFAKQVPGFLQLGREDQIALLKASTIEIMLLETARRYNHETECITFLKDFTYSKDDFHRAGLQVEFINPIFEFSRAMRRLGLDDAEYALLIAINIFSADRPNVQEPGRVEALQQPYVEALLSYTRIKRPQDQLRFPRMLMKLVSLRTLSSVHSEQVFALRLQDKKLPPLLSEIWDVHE
# Summary of the method: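 Transient transfection HepG2 (multiplexed RTUs, GAL4-UAS); NR-Gal4 chimera; 24 h exposure; RNA → RT-PCR → 6-FAM primer extension → HpaI → CE; increase vs DMSO.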
# [12] = biological target: Hepatocyte nuclear factor 4-alpha (Homo sapiens) (UniProt P41235); test: ATG_HNF4a_TRANS: Attagene TRANS-FACTORIAL HepG2 Assay for human Hepatocyte Nuclear Factor 4 alpha (HNF4a) (AID 2282982); settings: HepG2 HNF4a transactivation reporter, mRNA readout
# Sequence of Hepatocyte nuclear factor 4-alpha (Homo sapiens) (P41235 whole entry, looked up, the tested form may be a part): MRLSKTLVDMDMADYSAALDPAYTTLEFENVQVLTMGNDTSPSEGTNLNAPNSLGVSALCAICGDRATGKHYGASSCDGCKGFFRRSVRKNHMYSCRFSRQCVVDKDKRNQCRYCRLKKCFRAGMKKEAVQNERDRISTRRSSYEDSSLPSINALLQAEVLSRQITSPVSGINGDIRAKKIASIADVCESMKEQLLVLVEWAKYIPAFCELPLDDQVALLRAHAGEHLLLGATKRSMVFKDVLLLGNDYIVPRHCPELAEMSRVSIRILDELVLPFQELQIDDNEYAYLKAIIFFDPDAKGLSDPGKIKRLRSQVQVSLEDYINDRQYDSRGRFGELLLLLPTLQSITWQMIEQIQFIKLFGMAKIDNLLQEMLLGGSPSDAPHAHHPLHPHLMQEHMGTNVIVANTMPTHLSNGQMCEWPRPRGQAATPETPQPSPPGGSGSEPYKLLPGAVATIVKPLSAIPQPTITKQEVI
# Summary of the method: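 Readout is fluorescent reporter-transcript fragments resolved by capillary electrophoresis after RT-PCR from HepG2 cells dosed for 24 h. Cells carried transfected GAL4-UAS reporter constructs measuring exogenous NR-GAL4 chimera activity; DMSO served as baseline.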
# [13] = ATG_M_06_TRANS: Attagene TRANS-FACTORIAL HepG2 Assay for M06 Transcription Factor (Internal Marker) (AID 2282983); settings: HepG2 Attagene TRANS M06 internal marker reporter
# Summary of the method: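 After a 24 h chemical treatment of transfected HepG2, RNA underwent DNase I treatment, reverse transcription and reporter-specific PCR; labelled, HpaI-digested products were sized by capillary electrophoresis. Signal increase relative to DMSO defined activity.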
# [14] = ATG_M_32_TRANS: Attagene TRANS-FACTORIAL HepG2 Assay for M32 Transcription Factor (Internal Marker) (AID 2282984); settings: HepG2 Attagene TRANS M32 internal marker reporter;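 note: transcript level of a background control reporter unit measured by RT-PCR and capillary electrophoresis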
# Summary of the method: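 Measures reporter mRNA induction in human HepG2 liver cells after 24 h chemical treatment. Transcripts from transiently transfected GAL4-UAS reporter units are amplified, fluorescently labelled and sized by capillary electrophoresis; gain of signal relative to DMSO.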
# [15] = biological target: Transcriptional activator Myb (Homo sapiens) (UniProt P10242); test: ATG_Myb_CIS: Attagene CIS-FACTORIAL HepG2 Assay for human Myeloblastosis (Myb) Proto-Oncogene Transcription Factor (AID 2282986; active = hit-call score of the fitted dose curve at least 0.9, where 1 is the maximum; inactive = score below 0.9); settings: HepG2 Attagene CIS-FACTORIAL Myb reporter transcription; actives raise or lower the signal
# Sequence of Transcriptional activator Myb (Homo sapiens) (P10242 whole entry, looked up): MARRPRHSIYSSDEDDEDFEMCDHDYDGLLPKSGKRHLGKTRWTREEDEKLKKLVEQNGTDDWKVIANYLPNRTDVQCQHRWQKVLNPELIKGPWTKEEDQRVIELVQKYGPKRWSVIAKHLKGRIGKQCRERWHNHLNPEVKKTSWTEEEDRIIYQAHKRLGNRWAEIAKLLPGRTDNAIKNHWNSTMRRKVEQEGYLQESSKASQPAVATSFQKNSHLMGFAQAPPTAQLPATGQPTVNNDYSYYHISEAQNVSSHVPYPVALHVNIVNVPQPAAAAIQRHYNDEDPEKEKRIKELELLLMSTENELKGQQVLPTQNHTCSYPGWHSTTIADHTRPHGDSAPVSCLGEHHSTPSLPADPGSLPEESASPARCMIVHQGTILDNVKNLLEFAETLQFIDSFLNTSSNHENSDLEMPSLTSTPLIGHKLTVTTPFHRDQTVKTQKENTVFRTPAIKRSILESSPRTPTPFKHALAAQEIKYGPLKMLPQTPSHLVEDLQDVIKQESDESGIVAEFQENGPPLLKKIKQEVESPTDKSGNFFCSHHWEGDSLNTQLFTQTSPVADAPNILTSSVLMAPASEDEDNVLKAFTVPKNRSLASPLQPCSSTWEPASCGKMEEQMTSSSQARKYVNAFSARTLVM
# Summary of the method: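 After 24 h of compound dosing, total RNA from transfected HepG2 cells is reverse-transcribed and the reporter sequences amplified, labeled and separated by capillary electrophoresis. Values come from bidirectional fitting against DMSO.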
# [16] = biological target: Nuclear respiratory factor 1 (Homo sapiens) (UniProt Q16656); test: ATG_NRF1_CIS: Attagene CIS-FACTORIAL HepG2 Assay for human Nuclear Respiratory Factor 1 (NRF1) Orphan Gene (AID 2282987; active = hit-call score of the fitted dose curve at least 0.9, where 1 is the maximum; inactive = score below 0.9); settings: HepG2 NRF1 cis-element reporter, Attagene multiplex; actives raise or lower the signal
# Summary of the method: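 Measured: fluorescent reporter-specific RT-PCR products from transfected HepG2 cells, separated by capillary electrophoresis. Exposure lasted 24 h. Analysis used bidirectional curve fitting with DMSO as negative control.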
# [17] = biological target: Nuclear receptor subfamily 1 group I member 3 (Homo sapiens) (UniProt Q14994); test: ATG_CAR_TRANS: Attagene TRANS-FACTORIAL HepG2 Assay for human Constitutive Androstane Receptor (CAR) (AID 2282969); settings: HepG2 Attagene TRANS-FACTORIAL CAR reporter;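 note: activators raise reporter mRNA above DMSO so AC50 marks induction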
# Summary of the method: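 Readout is reporter mRNA induction, quantified by fluorescent primer extension and capillary electrophoresis after RT-PCR. Cells were HepG2 transiently carrying chimeric NR-Gal4 constructs with GAL4-UAS reporters, treated for 24 h; activity scored upward from DMSO.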
# [18] = biological target: Nuclear receptor subfamily 4 group A member 2 (Homo sapiens) (UniProt P43354); test: ATG_NURR1_TRANS: Attagene TRANS-FACTORIAL HepG2 Assay for human Nuclear Receptor Related Protein 1 (NURR1) (AID 2282985); settings: HepG2 Attagene TRANS reporter, mRNA readout
# Sequence of Nuclear receptor subfamily 4 group A member 2 (Homo sapiens) (P43354 whole entry, looked up, the tested form may be a part): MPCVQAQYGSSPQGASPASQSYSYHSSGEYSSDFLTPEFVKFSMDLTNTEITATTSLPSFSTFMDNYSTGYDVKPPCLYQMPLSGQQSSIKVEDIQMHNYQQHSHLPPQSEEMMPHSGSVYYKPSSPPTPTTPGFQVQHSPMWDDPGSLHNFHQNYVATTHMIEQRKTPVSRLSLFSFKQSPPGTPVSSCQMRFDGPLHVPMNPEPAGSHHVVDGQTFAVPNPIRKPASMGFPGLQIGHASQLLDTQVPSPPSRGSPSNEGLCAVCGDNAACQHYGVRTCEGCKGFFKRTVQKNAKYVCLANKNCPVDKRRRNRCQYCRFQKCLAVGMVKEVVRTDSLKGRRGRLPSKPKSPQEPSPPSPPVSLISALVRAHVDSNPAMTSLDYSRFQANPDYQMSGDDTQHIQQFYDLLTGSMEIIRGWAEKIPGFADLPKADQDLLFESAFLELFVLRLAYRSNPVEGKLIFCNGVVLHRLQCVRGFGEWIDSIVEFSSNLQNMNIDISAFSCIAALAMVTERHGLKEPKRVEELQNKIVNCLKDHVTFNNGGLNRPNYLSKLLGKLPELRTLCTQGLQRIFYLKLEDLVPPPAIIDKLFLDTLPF
# Summary of the method: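 Transient transfection of HepG2, human liver cells, with multiple GAL4-UAS reporter transcription units. Cells dosed 24 h, RNA isolated, reverse-transcribed, PCR-amplified, FAM-labelled, HpaI-digested, sized by capillary electrophoresis. DMSO served as negative control.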
SMILES,outcome [1],outcome [2],outcome [3],outcome [4],outcome [5],outcome [6],outcome [7],outcome [8],outcome [9],outcome [10],outcome [11],outcome [12],outcome [13],outcome [14],outcome [15],outcome [16],outcome [17],outcome [18],AC50 [2],AC50 [4]
CCCCCCCCCCCC(=O)OC[C@@H](O)[C@H]1OC[C@H](O)[C@H]1O,inactive,inactive,inactive,inactive,inactive,inactive,inactive,inactive,inactive,inactive,inactive,inactive,inactive,inactive,inactive,inactive,,,,
CC(Oc1cc(Cl)ccc1Cl)C(=O)O (stereo not given),inactive,,,inactive,inactive,inactive,,,,inactive,inactive,,,,inactive,,inactive,inactive,,
O=CCc1ccccc1,inactive,inactive,,inactive,,,,,,inactive,,inactive,inactive,inactive,inactive,inactive,inactive,inactive,,
CC(C)(N=C=O)c1cccc(C(C)(C)N=C=O)c1,inactive,inactive,inactive,inactive,,inactive,inactive,inactive,,inactive,,,inactive,inactive,inactive,inactive,,inactive,,
CC(=O)OCCCc1ccccc1,inactive,,inactive,inactive,inactive,inactive,inactive,,,inactive,inactive,,,inactive,inactive,inactive,,,,
CCCCCCOCCOCCO,inactive,,,inactive,inactive,,,,,,inactive,inactive,inactive,,inactive,inactive,,,,
O=C(Nc1ccc([N+](=O)[O-])cc1)Nc1ccc([N+](=O)[O-])cc1 (tested in a mixture with another compound),inactive,inactive,,inactive,,,,inactive,inactive,inactive,inactive,,inactive,inactive,inactive,inactive,,,,
CCN(CCC#N)c1ccc(N=Nc2ccc([N+](=O)[O-])cc2)cc1,inactive,inactive,,inactive,,inactive,inactive,,inactive,,,,inactive,,inactive,inactive,inactive,,,
CS(=O)(=O)c1ccc(Cl)cc1,inactive,inactive,inactive,inactive,,inactive,inactive,inactive,,inactive,inactive,,inactive,inactive,inactive,inactive,,,,
COC(=O)c1ccc(C)cc1C1=NC(C)(C(C)C)C(=O)N1 (stereo not given) (tested in a mixture with another compound),inactive,,,,inactive,,inactive,,,inactive,,,,,inactive,inactive,,inactive,26.8 µM (active),
O=Cc1ccccc1S(=O)(=O)O,inactive,inactive,,inactive,,,,,,,,,inactive,,inactive,inactive,,,,
Nc1ccc(N)c2c1C(=O)c1ccccc1C2=O,inactive,,,,inactive,inactive,inactive,,inactive,,,inactive,,,inactive,inactive,inactive,inactive,6.59 µM (active),2.57 µM (active)
O=C(Nc1ccc2c(c1)Cc1ccccc1-2)C(F)(F)F,inactive,,,inactive,,inactive,,,inactive,inactive,inactive,inactive,inactive,,inactive,,inactive,inactive,30.5 µM (active),
CCCCCCCC(=O)OCCCCCC,inactive,inactive,inactive,inactive,inactive,,,,,inactive,,inactive,inactive,inactive,inactive,inactive,inactive,,,
CC1(C)O[C@@H]2[C@@H](CO[C@@]3(COS(N)(=O)=O)OC(C)(C)O[C@@H]23)O1,inactive,inactive,,,,,,,,,,inactive,inactive,,inactive,inactive,,,,
CCCCC(CC)COC(=O)c1ccc(O)cc1 (stereo not given),inactive,inactive,,inactive,,inactive,,inactive,inactive,inactive,inactive,inactive,inactive,inactive,inactive,inactive,,inactive,,
BrCc1cccc(Oc2ccccc2)c1,inactive,inactive,,inactive,inactive,inactive,inactive,inactive,,,inactive,,inactive,inactive,inactive,inactive,inactive,,,
